23 compounds from PubChem BioAssay (Tox21) can be followed below.

Results filed as inconclusive are left out. Values without a mark were called inactive. Calls of active or inactive are those of the source. Calls follow the shape of the dose curve; as a rule, active = well fitted curve in the direction sought with a large enough effect in the repeat runs; inconclusive = weak or mixed curves; inactive = no such curve, though single readings can be large; an effect the other way counts as inactive or inconclusive.

Assay [1] can be described thus: qHTS RealTime-Glo MT Cell Viability Assay in HepG2 cells - 40 hour (AID 1224870). Also: nearly all actives have a fitted effect of over 50% in size. The method, boiled down:
(§1)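 Real-time viability: cells seeded at 600 per well together with NanoLuc and cell-permeant prosubstrate, compounds added after 5 h incubation. Luminescence tracked at 0, 8, 16, 24, 32 and 40 h of exposure.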
In general terms: In qHTS, concentration-response curves come from the screen itself.

The nature of assay [2]: A CellTox Green Cytotoxicity Assay to monitor cytotoxicity in HEK293 cells - 40 hour (AID 1224871). Also: nearly all actives have a fitted effect of over 45% in size. The method, boiled down: (§2)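 Homogeneous no-lysis format: HEK293 cell suspension mixed with CellTox Green reagent, seeded, incubated 5 h at 37 C/5% CO2, then dosed by pintool with compound in DMSO.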
The nature of assay [3]: qHTS RealTime-Glo MT Cell Viability Assay in HEK293 cells - 16 hour (AID 1224872). Also: nearly all actives have a fitted effect of over 50% in size. Also: potency is read from the fitted curve at half-maximal effect. As to activity change, negative = cytotoxicity: top concentration of the series differs between compounds. Summed up: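 Reads taken at 0, 8, 16, 24, 32 and 40 h from the same wells. HEK293 cells (600/well) carried RealTime-Glo reagents from seeding, with compound added after a 5 h settle at 37 C.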
The nature of assay [4]: qHTS RealTime-Glo MT Cell Viability Assay in HepG2 cells - 8 hour (AID 1224873). Also: nearly all actives have a fitted effect of over 55% in size. The method, boiled down: as §1
Assay [5] in a line: qHTS RealTime-Glo MT Cell Viability Assay in HEK293 cells - 40 hour (AID 1224874). Also: nearly all actives have a fitted effect of over 50% in size. Also: potency is read from the fitted curve at half-maximal effect. The following applies: RealTime-Glo luminescence; max response: hits give low values. Summed up: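 Measured as luminescence from the same continuously cultured HEK293 wells at successive time points (0, 8, 16, 24, 32, 40 h) after compound addition. Reagent present from seeding; dosing at 5 h; incubation 37 C.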

Assay [6] in a line: A CellTox Green Cytotoxicity Assay to monitor cytotoxicity in HepG2 cells - 16 hour (AID 1224876). Also: nearly all actives have a fitted effect of over 45% in size. Summed up:
(§3)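 Fluorescent DNA-binding dye, 600 HepG2 cells/well, 5 h preincubation then compound in DMSO; same plates read at 0–40 h, 37 C.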

A short description of assay [7]: qHTS RealTime-Glo MT Cell Viability Assay in HepG2 cells - 32 hour (AID 1224877). Also: nearly all actives have a fitted effect of over 55% in size. The method, boiled down: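 HepG2 suspension premixed with RealTime-Glo reagents is plated at 600 cells per well and left 5 h at 37 C/5% CO2. Compounds in DMSO then go in, and bioluminescence reflecting viable cell number is recorded over 40 h.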
The nature of assay [8]: A CellTox Green Cytotoxicity Assay to monitor cytotoxicity in HepG2 cells - 24 hour (AID 1224878). Also: nearly all actives have a fitted effect of over 45% in size. The method, boiled down: as §3
Assay [9] in a line: A CellTox Green Cytotoxicity Assay to monitor cytotoxicity in HepG2 cells - 40 hour (AID 1224879). Also: nearly all actives have a fitted effect of over 40% in size. The method, boiled down:
as §3

Assay [10] is described as follows: A CellTox Green Cytotoxicity Assay to monitor cytotoxicity in HEK293 cells - 24 hour (AID 1224875). Also: series mostly up to about 77 µM; nearly all actives have a fitted effect of over 45% in size. Summed up: as §2
% is scaled to controls: 0 for no effect and ±100 for the full control effect.

As to `Cc1nccn1CC1CCc2c(c3ccccc3n2C)C1=O` (stereo not drawn), the Potency entry in assay [1], in assay [2], in assay [3], in assay [6], in assay [7] and in [8] was “inactive” in each case. In assay [9], the Potency entry is “inactive”. Also, the compound was called inactive in assay [4]. The max response in assay [5] was -14.4%.

`CCCCCCCCCCCCCCCCCC(=O)OCCCCCCCCCCCCCC(C)C`: the Potency result in assay [1], in assay [2], in assay [3], in assay [6], in assay [7] and in assay [8] was “inactive” each time. Besides, in [9], the Potency entry was “inactive”. The compound was called inactive in [4]. For the same compound, the max response in assay [5] is 1.07%.

With `CCn1c(=O)c2c(nc(/C=C/c3ccc(OC)c(OC)c3)n2C)n(CC)c1=O`, the Potency result in [1], in assay [2], in assay [10], in assay [6], in assay [8] and in assay [9] was “inactive” throughout. The Potency in assay [3] and in assay [5] was 1690 nM (active) each time. Further, the compound was called inactive in assay [4].

Turning to `c1ccc(SCCSc2ccccc2)cc1`, the Potency entry in assay [1], in assay [2], in assay [3], in assay [10], in assay [6] and in assay [8] was “inactive” each time. Moreover, the Potency entry in [9] is “inactive”. Also, in assay [4], the result was inactive. Moreover, in [5], the max response was 6.54%.

Turning to `CCCOCC(C)OCC(C)O` (stereo not drawn), the Potency entry in [1], in assay [2], in assay [3], in assay [10], in [6] and in assay [9] was “inactive” throughout. Besides, the result in [4] was inactive. Further, the max response in [5] is 5.98%.

Regarding `CCCC(=O)O[C@]1(C(=O)CCl)[C@@H](C)C[C@H]2[C@@H]3CCC4=CC(=O)C=C[C@]4(C)[C@@]3(F)C(=O)C[C@@]21C`, the Potency entry in assay [1], in [2], in assay [3], in assay [6], in assay [7] and in assay [8] was “inactive” in each case. The Potency result in assay [9] was “inactive”. Besides, in assay [4], the compound was classed as inactive. In addition, the max response in [5] is -19.8%.

For the compound `C=C(C)C(=O)NCCC[N+](C)(C)C`, the Potency entry in assay [1], in assay [2], in [3], in assay [6], in assay [7] and in [9] was “inactive” in each case. Also, in assay [4], the compound was classed as inactive. For the same compound, the max response in [5] is 0.623%.

For the compound `Cc1cc(C)c(NC(=O)CN(CC(=O)O)CC(=O)O)c(C)c1Br`, the Potency result in assay [1], in assay [2], in [3], in assay [10], in assay [6] and in assay [8] was “inactive” throughout. Also, the Potency result in assay [9] was “inactive”. The compound was called inactive in assay [4]. Also, in assay [5], the max response was -1.32%.

Turning to `Nc1nc(F)nc2c1ncn2[C@@H]1O[C@H](CO)[C@@H](O)[C@@H]1O`, the Potency entry in assay [1], in [2], in assay [3], in assay [10], in assay [6] and in assay [8] was “inactive” throughout. In addition, the Potency result in assay [9] was “inactive”. In addition, the compound was called inactive in assay [4]. In addition, in assay [5], the max response is -1.6%.

As to `CCCCc1ccc2cccc(S(=O)(=O)O)c2c1`, the Potency result in [1], in [2], in assay [3], in assay [6] and in assay [7] was “inactive” throughout. Moreover, in assay [4], the compound was called inactive. The max response in assay [5] was 3.37%.

Turning to `NC(N)=NS(=O)(=O)c1ccc(N)cc1`, the Potency result in [1], in assay [2], in assay [3], in assay [6], in assay [7] and in assay [8] was “inactive” each time. The Potency entry in [9] is “inactive”. The compound was called inactive in assay [4]. In addition, the max response in [5] is -4.08%.

For `CC(C)(C)N(CCO)CCO`, the Potency entry in assay [1], in assay [2], in assay [3], in assay [10], in assay [6] and in assay [9] was “inactive” each time. The compound was classed as inactive in assay [4]. Moreover, the max response in assay [5] was 0.933%.

On to `Oc1cc(O)c2c(c1)O[C@H](c1ccc(O)c(O)c1)[C@H](O)C2`, for which the Potency result in assay [1], in assay [2], in assay [3], in assay [6], in [7] and in assay [8] was “inactive” each time. The Potency entry in [9] was “inactive”. Moreover, the compound was classed as inactive in assay [4]. Also, the max response in assay [5] is 0.448%.

Take `COCc1ccc(COC)cc1`: the Potency result in assay [1], in assay [2], in assay [3], in assay [10], in assay [6] and in assay [8] was “inactive” throughout. The Potency entry in assay [9] was “inactive”. Besides, the compound was called inactive in assay [4]. The max response in [5] was 4.98%.

In the case of `O=S(=O)(c1cccc2cnccc12)N1CCCNCC1`, the Potency result in assay [1], in assay [2], in assay [3], in [6] and in assay [7] was “inactive” throughout. Further, the compound was classed as inactive in assay [4]. Also, the max response in [5] was 8.06%.

In the case of `C1COCCO1`, the Potency result in [1], in assay [2], in assay [3], in assay [6], in assay [7] and in assay [8] was “inactive” in each case. For the same compound, the Potency entry in [9] was “inactive”. For the same compound, the result in assay [4] was inactive. Further, the max response in [5] is 4.29%.

Take `C#CC(O)C(CC)CCCC` (stereo not drawn): the Potency result in assay [1], in [2], in assay [3], in [10], in [6] and in assay [8] was “inactive” in each case. In addition, the Potency result in assay [9] is “inactive”. Besides, the call in [4] was inactive. Also, the max response in assay [5] was 11.7%.

For the compound `CC1CCN(CCCC(=O)c2ccc(F)cc2)CC1`, the Potency entry in [1], in assay [2], in assay [3], in assay [6], in assay [7] and in [9] was “inactive” in each case. Moreover, the result in assay [4] was inactive. In addition, the max response in assay [5] is -2.98%.

On to `CC(C)c1ccc2oc3nc(N)c(C(=O)O)cc3c(=O)c2c1`, for which the Potency result in [1], in [2], in assay [3], in [10], in assay [6] and in assay [9] was “inactive” each time. The call in assay [4] was inactive. The max response in assay [5] was 13%.

As to `C=C(C)C(=O)OCCCCCCCCCCCCCCCCCC`, the activity change, negative = cytotoxic in assay [1] is 13.1% [at 15.8 µM]; in assay [7], 6.06% [at 15.8 µM]. Also, the cytotoxicity increase in [2] is 0.266% [at 15.8 µM]; in assay [6], 3.12% [at 15.8 µM]; in assay [9], 2.24% [at 15.8 µM]. Besides, the activity change, negative = cytotoxicity in assay [3] is 9.27% [at 15.8 µM]. For the same compound, the viability change, negative = cytotoxic in [4] was -0.392% [at 15.8 µM]. Further, the max response in assay [5] was 3.5%. In addition, the cytotoxicity in assay [8] was -0.0576% [at 15.8 µM].

For `COc1nc(C)nc(N)n1`, the Potency result in assay [1], in [2], in [3], in assay [6], in assay [7] and in assay [8] was “inactive” each time. Further, in [9], the Potency entry is “inactive”. The outcome in assay [4] was inactive. In addition, the max response in [5] was -1.44%.

In the case of `CC(=O)N[C@@H](CCC(N)=O)C(=O)O`, the Potency result in [1], in assay [2], in assay [3], in [10], in assay [6] and in assay [8] was “inactive” each time. Also, the Potency entry in [9] is “inactive”. Besides, the result in assay [4] was inactive. Besides, the max response in assay [5] was -1.52%.

Regarding `NCCN1CCNC1=O`, the Potency result in [1], in assay [2], in assay [3], in assay [10], in assay [6] and in [8] was “inactive” throughout. Besides, in assay [9], the Potency entry was “inactive”. In addition, the compound was classed as inactive in assay [4]. In assay [5], the max response was 0.993%.
